# Experimental data as given in the supplement of paper PMC7556523.
# A number with no mark means an inactive call.
# How the values were obtained:
# [1] = test system: Sporothrix brasiliensis CBS 133006; experiment: growth inhibition relative to untreated control; higher = more growth inhibition (more antifungal activity), active = 80 or more; extreme values may be limits of the assay; conditions: 1 µM; 48 h
# Method in brief: (§1)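 Yeast-form cells of the reference isolates (grown 7 days in brain heart infusion broth with 2% glucose at 36°C) were exposed at 1 x 10^5 CFU/ml to library compounds at a final 1 μM for 48 h at 35°C in 5% CO2. Growth was checked by visual inspection under an inverted light microscope and quantified by spectrophotometric readings. The value is percent growth inhibition relative to untreated control. Runs were in quadruplicate.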
# [2] = test system: Sporothrix schenckii ATCC 32286; experiment: as above; conditions: 1 µM; 48 h
# Method in brief: as §1
Compound,growth inhibition [1] [%],growth inhibition [2] [%]
NC(CC(=O)c1ccc(Cl)cc1Cl)C(Cl)(Cl)Cl (centres undefined),9.25,14
Cc1ccc(S(=O)(=O)n2cc(-c3ccnc(N)c3)c3cc(Br)cnc32)cc1,0,5.25
CC(C)(C)n1nc(-c2ccccc2)c2c(N)ncnc21,0,9
COc1ccccc1OCCCCn1c(C2CC2)nc2ccccc21,7.75,9.25
C[C@H]1c2cccc(O)c2C(=O)C2=C(O)[C@]3(O)C(=O)C(C(N)=O)=C(O)[C@@H](N(C)C)[C@@H]3[C@@H](O)[C@@H]21,9.12,10.5
CC(C)C(Oc1cccc2ccccc12)C(=O)O (centres undefined),23.2,4.25
CCc1ccc([C@@H]2C[C@H](C(F)(F)F)n3ncc(C(=O)NCc4ccc(OC)cc4)c3N2)cc1,15.5,12.2
Nc1ncc(-c2cn[nH]c2)cc1-c1nc2cc(Cl)cnc2[nH]1,12,11
CS(=O)(=O)Cc1nc2ccccc2oc1=O,21.8,4.75
O=C(NCCc1c[nH]c2ccccc12)c1cc2ccccc2oc1=O,17.8,4.5
Cc1cc(O)nc(-n2nc(C)cc2C)n1,4.75,11.8
COc1ccc2nc(C)cc(OCC(=O)NCc3ccccc3)c2c1,1.75,14.8
Cc1ccc(S(=O)(=O)N2CCN(C(=O)c3cc(-c4ccccc4)n[nH]3)CC2)cc1,1.5,2
CN1CCN(CCCOc2ncc(Nc3ncc(-c4ccc(C(F)(F)F)c(F)c4)nc3C(N)=O)cn2)CC1,12.5,0
Cc1nn(C(=O)Nc2cccc(C(F)(F)F)c2)c(C)c1Sc1ncccn1,28.2,15.2
CC(=O)NC[C@@H]1CN(c2ccc(N3CCOCC3)c(F)c2)C(=O)O1,1.75,12.5
O=C(CCC1CCCCC1)Nc1cccc(-c2nnc(-c3ccco3)o2)c1,2.5,2.5
